# Bioassay records: PubChem BioAssay, National Center for Advancing Translational Sciences (NCATS)
# Pf Dd2 inh = inhibitors of Plasmodium falciparum Dd2 growth; P. falciparum Dd2 growth, SYBR Green, 72 h; Potency, µM (series often up to 28.9 µM), for inactives: top-dose activity, negative = inhibition, hits mostly inhibitors; 120,000 tested, 4.3% active; AID 1347417; active = well fitted inhibition curve with a large enough effect;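 note: plate controls were DMSO vehicle for no effect and reference drug for full effect; nearly all actives have a fitted effect of over 65% in size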
#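 Readout: SYBR Green fluorescence, 485 nm excitation, 535 nm emission, after ~16 h lysis at 37C. Before that, Dd2-infected red cells (2.5% hematocrit) grew 72 h with compound, 29 uM top final concentration.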
# Active calls of the source: *; i = inactive; [ ] = remark or other dose. The sample as a whole holds a higher share of hits than the screen did. Potency is the fitted concentration of half-maximal effect.
SMILES,Pf Dd2 inh
CCNC(=O)N1CCc2cc(OC)c(OC)cc2C1CNC(=O)CC(C)C (stereo not drawn),0.3%
O=C(CCc1nc2ccccc2[nH]1)N1CCN(C(=O)N2CC3CC(C2)[C@H]2CCCC(=O)N2C3)CC1 (stereo partly drawn),i
COC(=O)[C@@H]1Cc2c([nH]c3ccccc23)[C@H]2C[C@@H](NCCCn3ccnc3)C[C@@H](c3ccc(Cl)c(F)c3)N21,3.16µM*
COCCOC1CCOC2(CCN(C(=O)Nc3ccccc3F)CC2)C1 (stereo not drawn),12.6µM*
Cc1cccc(CSc2nc3cccnc3n2Cc2ccc(C(=O)NCc3cccs3)cc2)c1,i
CCn1c(CN2CCCCC2)nc2cc(NC(=O)c3cccc([N+](=O)[O-])c3)ccc21,3.55µM*
CN1CCN(c2ccc3ncn(-c4cccnc4)c(=O)c3n2)CC1,16.6%[44.1 µM]
O=C(COc1ccccc1)Nc1ccc(-c2nnc3n2CCCC3)cc1,10µM*
COCCN1CCCC(c2[nH]ccc2C(=O)N2CCSCC2)C1 (stereo not drawn),i
CC(C)=CCn1c(-c2cc(C)oc2C)cn2cc(C(=O)N3CCCC3C)nc2c1=O (stereo not drawn),8.91µM*
COc1cc(NC(=O)Cn2c(-c3ccc(F)cc3)nc(C)cc2=O)cc(OC)c1,-6.0%
O=C(CC[C@@H]1CNC(=O)[C@@H]2C[C@H](NCc3ccc(OC(F)(F)F)cc3)CN12)Nc1ccccc1,i
Cc1cnc(C(=O)N[C@@H]2CCC[C@@H]2C(=O)NCCc2cccs2)cn1,-4.5%
O=c1n(Cc2cc(F)cc(F)c2)nc2n1CCCCC2,i
O=C(NC1CCCCCC1)c1cc2n(n1)CC(c1ccc3c(c1)OCO3)OC2 (stereo not drawn),-5.8%
CCOC(=O)Cn1cnc2onc(-c3ccc(F)cc3)c2c1=O,14.3%
COc1ccc(CNC(=O)CC2CCCCN(C)C2=O)c(OC)c1 (stereo not drawn),3.3%
O=S(=O)(c1ccc(F)cc1)N1CCC(n2cnnc2C2CC2)CC1,i
Cc1cc2ncc(C(=O)NC(C)c3ccc(F)cc3)cn2n1 (stereo not drawn),-6.9%[44.1 µM]
CC(C)CCN1C[C@@H]2C(=O)N(C)C(=O)[C@@H]2C1,87.5%
COCCOc1ccc2c(n1)CCN(C(=O)c1ccccc1C)C2,16.5%
O=C(C1CC1)N1CCC(OC2CCN(Cc3cccnc3)CC2)CC1,-7.4%
Cc1noc(C)c1CCC(=O)NCc1cc2n(n1)CCN(C(=O)N(C)C)C2,16.9%
COc1ccc(C(=O)N2CCC3(CC2)NCCc2c3[nH]c3ccc(OC)cc23)c(OC)c1,i
O=C(c1ccc(F)cc1)N1CCC(Oc2cccnc2)C1 (stereo not drawn),12.2%
SMILES,Pf Dd2 inh
O=C1CCN(Cc2ccc(F)cc2F)CCCOCCN1,12.3%
O=C([C@@H]1C[C@H](F)CN1C(=O)Nc1ccc(Br)cc1)N1CCCCC1,15.8%
CC1CCC2(CC1)OCC(C(=O)NCc1ccccc1)N2C(=O)c1ccc(Cl)c(Cl)c1 (stereo not drawn),8.91µM*
Cc1cc(C(=O)N2CCCC(Cc3noc(-c4cnccn4)n3)C2)n[nH]1 (stereo not drawn),i
COc1ccc(C(=O)N2CCC(N3CC4CC(C3)[C@H]3CCCC(=O)N3C4)CC2)c(C)c1 (stereo partly drawn),-6.8%
COc1ccc(OC)c(CNC(=O)c2c(OC)cc(=O)n3c2CCCC3)c1,-4.0%
CN(C)C(=O)C1CN(C(=O)c2ccc(C#N)cc2)CC12CCOCC2 (stereo not drawn),15.9%
COc1ccccc1-c1ccc2ncc(Nc3ccc4c(c3)OCO4)n2n1,-4.7%[44.1 µM]
O=C(NC1CC1)c1ccccc1OC1CN(Cc2cccc(C(F)(F)F)c2)C1,-24.3%
Cc1cnc(C(=O)N[C@@H]2CCC[C@@H]2C(=O)N2CCN(c3cccc(Cl)c3)CC2)cn1,i
O=C(c1ccco1)N1CCc2nn(Cc3ccccc3)c(=O)n2CC1,i
Cc1ccccc1Cc1noc(-c2nc(-c3ccc4c(c3)OCO4)no2)n1,-17.3%
CCN1C(=O)c2ccccc2Sc2ccc(NC(=O)N3CCN(c4cc(C)ccc4C)CC3)cc21,-12.3%
O=C(CCC1CC1)N1CCN(c2ncnc3ccsc23)CC(O)C1 (stereo not drawn),0.1%
CN(C)CC(=O)N1C[C@@H]2C[C@H](C1)c1ccc(-c3ccccc3CN3CCOCC3)c(=O)n1C2,-9.9%
COC1CCN(c2ccc(-c3nc(COc4ccccc4)no3)cn2)CC1,i
COc1cccc(C(=O)N2CCCC(c3nn(-c4ccccc4)c(=O)[nH]3)C2)c1 (stereo not drawn),-4.0%
COc1ncccc1-c1cc2c(ccn2CC2CCN(C)CC2)c(N2CCOCC2)n1,8.91µM*
O=C(c1ccc(Cl)cc1)N1CCC(OC2CCN(Cc3cccnc3)CC2)CC1,i
CC(C)(Oc1ccccc1)C(=O)N1CCCn2nc(C(=O)N3CCOCC3)cc2C1,4.1%
CCN(CC)C(=O)C1CCN(S(=O)(=O)c2ccc3c(c2)CCCN3C(C)=O)CC1,-3.7%
COc1cccc(-c2cn3c(n2)N(C(=O)C2CCCC2)CCC3)c1,8.91µM*
CCC(=O)N1CCc2cc(Br)cc(S(=O)(=O)N3CCCC(C(=O)Nc4cccc(C)c4C)C3)c21 (stereo not drawn),5.01µM*
COc1ccc(-c2[nH]ncc2CN2CC[C@H]3CC[C@@H](C2)N3)cc1,-9.8%
Cc1c(Cl)cccc1NC(=O)Cn1cc2c(n1)CCCC2,1.9%
SMILES,Pf Dd2 inh
COc1ccc(C(=O)N2CCC3(CC2)NC(=O)N(c2ccccc2)N3)cc1,7.0%
COCCN1C(=O)c2ccccc2C(C(=O)Nc2ccccc2O)C12CCCC2 (stereo not drawn),i
COc1cc(CCC(=O)N2CCc3n[nH]c(=O)n3CC2)on1,i
Cc1ccc(OCCSc2nc(-c3ccccc3C)nc3cc(=O)[nH]n23)cc1Cl,3.7%
N#Cc1ccc(CN2CCC3(CC2)COc2ccccc2NC3=O)cc1,10µM*
COc1ccc(-c2cc(C(=O)NCc3c(C)cc(C)[nH]c3=O)c3c(c2)N(C(C)C)CCO3)cc1OC,i
Cc1nnc(N2CC[C@H](N3CCOCC3)[C@H](CCC(=O)O)C2)c2ccccc12,11.5%
CN(c1ccc(F)cc1)C1CN(C(=O)OC(C)(C)C)C1,-22.5%[44.1 µM]
O=C(NCc1cccs1)c1ccc(CSc2nc3ccncc3n2Cc2cccc(F)c2)cc1,8.91µM*
Cc1ccc(S(=O)(=O)c2cn(Cc3ccccc3)c3cc(N4CCCC4)c(F)cc3c2=O)cc1C,10µM*
CCCCn1c(C(C)NC(=O)c2ccccc2)nc2ccccc21 (stereo not drawn),i
CNC(=O)c1noc(CN2CCCC(CCc3ccccc3C(F)(F)F)C2)n1 (stereo not drawn),-25.7%
Cc1ccc(CN(C(=O)c2ccco2)c2ccc(CC(=O)N(C)Cc3ccccc3)cc2)cc1,-26.6%
CC1=C(C(=O)Nc2ccc(C)cc2)C(c2ccccc2Cl)n2nnnc2N1 (stereo not drawn),23.5%
O[C@H]1CCCC[C@@H]1NC1CCN(c2nc3ccc(Cl)cc3s2)CC1,3.98µM*
CCOC(=O)C1CCN(C(=O)CC(c2ccc(Cl)cc2)c2cn(C)c3ccccc23)CC1 (stereo not drawn),3.98µM*
CN(CCC1CCOCC1)C(=O)c1cn(Cc2ccccc2F)nn1,-6.2%
Cc1ccc(-c2ncc(C(=O)NCC3CCCCC3)c(-c3ccncc3)n2)cc1,i
